Among the data in PubChem BioAssay (NCI) are growth values, retold here.

Molecules are shown by their SMILES. About 83,000 compounds went through this panel and 20% of them were active in at least one assay; those are over-represented in the sample as a whole.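 Single-dose data. Exposure time 48 hours. Values below 10 considered active.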 Values without a mark were called inactive. Active and inactive are the calls of the source.

Some test systems named below: SR leukemia; RPMI-8226 leukemia; OVCAR-8 ovarian; OVCAR-5 ovarian; OVCAR-4 ovarian; SK-OV-3 ovarian; IGROV1 ovarian; OVCAR-3 ovarian; HS 578T breast; NCI/ADR-RES ovarian; T-47D breast; BT-549 breast; MDA-MB-435 melanoma; SW-620 colon; HCT-116 colon; HCC-2998 colon; KM12 colon; MDA-MB-468 breast; MCF7 breast.
Common to all, as to test: NCI-60 one-dose screen, 48 h (100 = growth as untreated, 0 = no growth, -100 = all killed)
Common to all, as to details: 10 µM unless noted

On to `COc1ccc2[nH]c(=O)c(CSc3nccc(-c4ccc(OC)c(OC)c4)n3)cc2c1`, for which the growth in the test with SR leukemia is 23.1%; with RPMI-8226 leukemia it was 14.7%; with OVCAR-8 ovarian, 16%; in the test on OVCAR-5 ovarian it was 52.4%; with OVCAR-4 ovarian it was 8.75% (active); with SK-OV-3 ovarian, 55.8%. In addition, the growth was 49.8% with IGROV1 ovarian; 41.9% in the test with OVCAR-3 ovarian; -7.63% (active) with HS 578T breast; 23.6% with NCI/ADR-RES ovarian; -2.81% (active) in the test with T-47D breast; -43.8% (active) with BT-549 breast. For the same compound, the growth in the test with MDA-MB-435 melanoma was 11.4%; in the test on SW-620 colon, 44.5%; in the test on HCT-116 colon it was 8.21% (active); with HCC-2998 colon, 26.3%; in the test on KM12 colon, 32.2%; in the test on MDA-MB-468 breast, -12.3% (active).

As to `C#CCOc1cc(N(CC)CC)ccc1C(C(=O)NC(C)(C)C)N(C(=O)C1CCc2cc(F)ccc2O1)c1ccc(Br)cc1` (stereo not drawn), the growth in the test with SR leukemia was 54%; in the test with RPMI-8226 leukemia it was 44.7%; with OVCAR-8 ovarian it was 89.3%; in the test with OVCAR-5 ovarian, 87.1%; in the test on OVCAR-4 ovarian, 82.3%; in the test on SK-OV-3 ovarian, 95.3%. Moreover, the growth in the test with IGROV1 ovarian is 80.2%; with OVCAR-3 ovarian, 107%; with HS 578T breast it was 88.3%; in the test with NCI/ADR-RES ovarian, 89.4%; with T-47D breast, 71.3%; in the test with BT-549 breast, 75%. Also, the growth in the test with MDA-MB-435 melanoma is 69.9%; in the test on SW-620 colon it was 77.9%; in the test with MCF7 breast, 52.8%; with HCT-116 colon, 35.6%; with HCC-2998 colon it was 100%; with KM12 colon, 60.4%. Further, in the test on MDA-MB-468 breast, the growth is 61.2%.

For the compound `Nc1cccc(SCc2cc3ccccc3[nH]c2=O)c1`, the growth in the test with SR leukemia was 36.5%; in the test on RPMI-8226 leukemia, 33.1%; in the test on OVCAR-8 ovarian, 56.7%; with OVCAR-5 ovarian it was 63.6%; in the test with OVCAR-4 ovarian, 44.1%; in the test on SK-OV-3 ovarian it was 80%. Moreover, the growth is 72.9% with IGROV1 ovarian; 65.2% in the test with OVCAR-3 ovarian; 78.2% with HS 578T breast; 67.8% in the test with NCI/ADR-RES ovarian; 33.3% in the test on T-47D breast; 46.7% in the test on BT-549 breast. Besides, the growth in the test with MDA-MB-435 melanoma was 30.5%; in the test on SW-620 colon, 23.5%; in the test on MCF7 breast, 37.4%; with HCT-116 colon, 50.3%; in the test with HCC-2998 colon, 26.8%; with KM12 colon it was 0.625% (active). In addition, the growth in the test on MDA-MB-468 breast was 45.9%.

`CC12CC[C@@H]3[C@]4(C)COC(c5cn[nH]c5-c5cccc(Cl)c5)O[C@@H]4CC[C@@]3(C)[C@@H]1CC(C1=CCOC1=O)O2` (stereo partly drawn): the growth in the test on SR leukemia was 29.7%; in the test with RPMI-8226 leukemia it was 13.8%; in the test on OVCAR-8 ovarian, 38.7%; in the test on OVCAR-5 ovarian, 61.7%; in the test on OVCAR-4 ovarian, 29.1%; with SK-OV-3 ovarian, 62.4%. The growth is 49.8% in the test on IGROV1 ovarian; 44.5% with OVCAR-3 ovarian; 46.8% in the test on HS 578T breast; 31.1% with NCI/ADR-RES ovarian; 17.7% with T-47D breast; 0.371% (active) in the test with BT-549 breast. Also, the growth in the test with MDA-MB-435 melanoma was 44.1%; with SW-620 colon, 50.6%; in the test on HCT-116 colon, 19.1%; with HCC-2998 colon, 40.7%; in the test on KM12 colon, 17.9%; with MDA-MB-468 breast, 7.22% (active).

Consider `Cn1cc(-c2cc3nc(-c4cn(C)c5ncc(Br)cc45)cc(N)n3n2)c2cc(Cl)ccc21`, for which the growth in the test on SR leukemia is -28.1% (active); with RPMI-8226 leukemia it was -4.61% (active); in the test with OVCAR-8 ovarian it was -54.4% (active); in the test with OVCAR-5 ovarian, -81.4% (active); in the test with OVCAR-4 ovarian, -59.4% (active); in the test on SK-OV-3 ovarian, -69.2% (active). Further, the growth was -73.1% (active) in the test on IGROV1 ovarian; -54.4% (active) with OVCAR-3 ovarian; -36.1% (active) with HS 578T breast; -58.4% (active) in the test with NCI/ADR-RES ovarian; -62% (active) with T-47D breast; -78.8% (active) with BT-549 breast. For the same compound, the growth with MDA-MB-435 melanoma was -88.4% (active); in the test on SW-620 colon it was -81.5% (active); in the test on HCT-116 colon it was -89.3% (active); in the test with HCC-2998 colon, -99.1% (active); in the test on KM12 colon it was -58.5% (active); in the test with MDA-MB-468 breast, -88.5% (active).

As for `C=C1CC[C@@H]2[C@]3(C)COC(c4cn[nH]c4-c4cccc(Br)c4)O[C@@H]3CC[C@@]2(C)[C@@H]1C/C=C1/C(=O)OCC1O` (stereo partly drawn), the growth with SR leukemia is 12.7%; in the test with RPMI-8226 leukemia, -6.49% (active); in the test on OVCAR-8 ovarian it was -42.5% (active); in the test with OVCAR-5 ovarian, -76.2% (active); in the test on OVCAR-4 ovarian, 10.8%; with SK-OV-3 ovarian, -33% (active). In addition, the growth in the test with IGROV1 ovarian is -60.2% (active); with OVCAR-3 ovarian it was -97.6% (active); in the test with HS 578T breast, 5.38% (active); with NCI/ADR-RES ovarian, -50.1% (active); in the test with T-47D breast, -6.99% (active); in the test on BT-549 breast, -94.2% (active). In addition, the growth is -50.2% (active) with MDA-MB-435 melanoma; -81.1% (active) with SW-620 colon; -95.9% (active) in the test on HCT-116 colon; -100% (active) in the test with HCC-2998 colon; -67.1% (active) in the test on KM12 colon; -95.4% (active) in the test with MDA-MB-468 breast.

For `COc1ccc(-c2nc3cc(C)ccc3n2CC(=O)N=Nc2c(O)[nH]c3ccc(Cl)cc23)cc1`, the growth was -7.22% (active) with SR leukemia; 41.8% with RPMI-8226 leukemia; -74.8% (active) with OVCAR-8 ovarian; 3.51% (active) in the test on OVCAR-5 ovarian; -25.4% (active) in the test with OVCAR-4 ovarian; 13.7% in the test on SK-OV-3 ovarian. The growth in the test on IGROV1 ovarian was 18.3%; in the test with OVCAR-3 ovarian it was -13.8% (active); with HS 578T breast, -2.87% (active); with NCI/ADR-RES ovarian, -30.8% (active); with T-47D breast, 2.44% (active); in the test on BT-549 breast, -43.7% (active). Also, the growth with MDA-MB-435 melanoma was -7.28% (active); in the test with SW-620 colon, 12.4%; with HCT-116 colon, -65.4% (active); in the test with HCC-2998 colon, -1.72% (active); in the test with KM12 colon, 9.61% (active); with MDA-MB-468 breast, -42.6% (active).
